# In the library only some 12% were active in any assay of this set; here they are far more common.
# WT yeast gro inh – growth inhibition of WT yeast, mitochondrial fusion screen; mitochondrial fusion phenotypic screen, WT strain; hit rate 2.1% among 190,000; AID 1362; inhibition, % at 10 µM; in the data active = inhibition above about 58%; tested in S. cerevisiae
# Lmaj promast – inhibitors of Leishmania major promastigote growth; inhibition, % at 10 µM; hit rate 9% among 200,000; Leishmania major promastigotes, resazurin fluorescence viability; in the data active = inhibition above about 50%;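 also: promastigotes grown with compound for 44 hours at 28 °C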
# ROMK primary – human ROMK K+ channel modulation, primary screen; P48048; Tet-inducible ROMK, thallium flux fluorescence; actives lie on both sides; B-score at 10 µM; hit rate 2% among 130,000;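 active = signal ratio slope over the read window, or its plate-corrected B-score, at least 3 SD from the plate mean, either direction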;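 also: B-score of the F/F0 ratio slope over 7 to 12 s after thallium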
# Target sequence (P48048 whole entry, looked up): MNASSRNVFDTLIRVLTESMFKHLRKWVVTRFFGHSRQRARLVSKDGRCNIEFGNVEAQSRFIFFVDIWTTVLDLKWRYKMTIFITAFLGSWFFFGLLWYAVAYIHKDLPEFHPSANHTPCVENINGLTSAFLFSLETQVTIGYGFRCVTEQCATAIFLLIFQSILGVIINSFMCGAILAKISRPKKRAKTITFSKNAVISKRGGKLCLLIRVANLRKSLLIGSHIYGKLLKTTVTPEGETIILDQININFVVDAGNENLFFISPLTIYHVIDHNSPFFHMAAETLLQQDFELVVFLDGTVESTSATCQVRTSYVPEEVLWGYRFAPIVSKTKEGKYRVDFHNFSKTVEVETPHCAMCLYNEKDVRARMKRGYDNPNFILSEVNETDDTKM
# KCC2 mod – KCC2 (human) Cl- transport modulation | B-score of Tl+ flux slope (higher = more flux/activation; lower = inhibition) at 10 µM | hit rate 2.2% among 190,000 | KCC2 cells, thallium flux FluoZin-2 fluorescence | AID 1456;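 active = thallium flux slope and its plate-corrected score both differing from the plate sample mean at a set confidence after two filtering rounds, in either direction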;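 also: slope of fluorescence scaled to starting intensity during 10 to 20 s after thallium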
# Calpain2 inh – inhibitors of pig calpain II; AID 1236; hit rate 0.37% among 220,000; inhibition, % at 16 µM; purified calpain II, fluorogenic peptide substrate, 30 min;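 active = inhibition above about 50%, limit read from the data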
# An asterisk follows results filed as active; i = inactive; . = no result given.
SMILES,WT yeast gro inh,Lmaj promast,ROMK primary,KCC2 mod,Calpain2 inh
COc1ccc(OCC(O)Cn2c(=N)n(CCN3CCOCC3)c3ccccc32)cc1 (stereo not given),3,-5,0.2,0.074,-3
C=CCn1c(NCc2ccc3c(c2)OCO3)nc2ccccc21,0,98*,1.2,-0.23,14
Oc1ccccc1C(=S)N1CCN(c2cccc(Cl)c2)CC1,34,4,-0.051,0.11,-6
Cc1[nH]c(=O)c(C#N)c2c1CCCC2,-8,-4,.,-0.034,-25
O=C(CCNC(=O)c1ccccc1Cl)Nc1cccc(C(F)(F)F)c1,11,65*,.,0.089,6
COc1ccc(N(CC(=O)NN=C2CCCCCCC2)S(=O)(=O)c2ccccc2)cc1Cl,-15,17,-0.42,-0.17,-26
COc1ccc(-c2nn(-c3ccccc3)cc2/C=C/C(=O)OCC(=O)Nc2ccc(C#N)cc2)cc1,-19,92*,.,0.59,-65
Cc1cccc(NCCC(=O)c2ccc([N+](=O)[O-])cc2)c1C,-4,93*,0.11,-0.27,-15
O=C1NC2CCc3nc4ccccc4c(=O)n3C2=Nc2ccccc21 (stereo not given),-3,-10,.,0.47,18
Cc1ccccc1-n1c(SCC(=O)N2CCN(c3ccccc3)CC2)nnc1-c1ccncc1,20,62*,.,0.18,-35
O=C(Nc1ccccc1)N(C1=NCCC1)c1ccc(OC(F)F)cc1,10,9,.,0.065,7
Cn1c(C(=O)NCCCN2CCCCCC2)cc2c(=O)n(C)c3ccccc3c21,14,67*,.,-1.5,-58
COc1ccccc1-c1c(C#N)c(N)nc2c1CCc1ccccc1-2,67*,87*,-0.58,-0.19,i
CCOC(=O)N1CCN(CC(O)c2ccccc2)CC1 (stereo not given),3,-3,1.1,-0.55,-4
CCN1CCN(CCOCCOc2ccccc2-c2ccccc2)CC1,12,93*,-0.63,-0.84,22
O=C(CC1C(=O)CCCC1=O)c1ccccc1,-18,-4,0.31,.,-15
CC(=O)c1ccc(N2CCN(C(=O)C3CCCN(S(=O)(=O)c4c(C)[nH]c(=O)[nH]c4=O)C3)CC2)cc1 (stereo not given),-3,-2,-0.4,-0.011,-10
Cc1c(N2C(=O)c3cccc4cccc(c34)C2=O)c(=O)n(-c2ccccc2)n1C,97*,-2,0.1,.,8
NC(=S)N/N=C/c1c(O)c(Br)cc2oc3c(c12)CCCC3,.,.,.,.,5
O=C1CN(C(=O)Cn2ncc(Cl)c(Cl)c2=O)c2ccccc2N1,-9,74*,0.45,0.22,-40
Cc1ccc(S(=O)(=O)NCC(=O)NCC(=O)N2CCN(c3ncccn3)CC2)cc1C,.,.,.,0.14,7
COc1ccc(OC)c(NC(=O)C2C3CC4OC(=O)C2C4C3)c1 (stereo not given),-9,-4,.,0.4,-4
O=C1c2cccc3cccc(c23)C(=O)N1CC1CCN(CC(O)COCc2ccc3c(c2)OCO3)CC1 (stereo not given),33,90*,-2.9,-0.33,18
COc1ccc(-c2nn(C)c(=O)c3ccccc23)cc1CNS(C)(=O)=O,-13,-3,-0.75,-1.4,-25
Cc1ccc(OC(=O)c2cc(C)nn2C(C)(C)C)cc1,.,.,.,0.093,-14
SMILES,WT yeast gro inh,Lmaj promast,ROMK primary,KCC2 mod,Calpain2 inh
CCN1CCCC1CNC(=O)c1cc2c(C)nc3ccccc3c2o1 (stereo not given),15,100*,.,0.83,.
Cn1c(=O)c(C(=S)NC(=O)C2CC2)c(N)n(Cc2ccccc2)c1=O,17,29,1.2,10*,-20
CC(C)(C)Nc1nc(N2CCCC2)nc(N2CCCC2)n1,11,98*,.,0.044,-5
Cc1cccc(N2CCN(C(=O)c3cc4n(n3)C(C(F)(F)F)CC(c3ccco3)N4)CC2)c1C (stereo not given),61*,67*,0.66,0.75,-29
COCCn1c(SCC(=O)NCc2ccc3c(c2)OCO3)nnc1-c1c[nH]c2ccccc12,-13,-5,.,.,13
COC(=O)C(C)(C(=O)OC)c1ccc(C(F)(F)F)cc1[N+](=O)[O-],10,-3,-0.66,0.67,5
O=[N+]([O-])c1ccc(C2CCCC/C2=N/OCc2ccc(F)cc2)c([N+](=O)[O-])c1 (stereo not given),14,54*,.,0.79,37
O=C(N/N=C/c1ccccn1)c1cc(-c2ccc3ccccc3c2)n[nH]1,-3,84*,.,-0.96,-90
COCCn1c(C)cc(C(=O)CSc2nc3ccccc3c(=O)n2Cc2ccco2)c1C,-30,78*,-0.16,-1.6,8
CCCN(CCC)CCCNC(=O)c1cc2c(=O)n(C)c3ccccc3c2n1C,14,51*,.,-2,-44
O=C(CN1CCC(n2nnc3cc(C(F)(F)F)ccc32)CC1)N1CCc2ccccc21,1,56*,.,.,-10
O=C(COc1c(Br)cc(Br)c2cccnc12)N1CCc2ccccc2C1,65*,-4,-2.1,.,9
CC(=C\c1ccco1)/C=C(\C#N)C(=O)NCCc1c[nH]c2ccccc12,7,37,.,1,-80
Cc1ccc(NC(=S)N2CCC(c3ccc(C)cc3)C2)cc1 (stereo not given),75*,2,-0.44,0.26,-2
CC(C)c1ccc(CNc2ccc(N3CCOCC3)cc2)cc1,31,81*,-0.45,0.59,-44
Nc1ccc(S(=O)(=O)NNC(=O)C(=O)NNc2ccccc2)cc1,49,87*,.,0.96,-20
O=C(Nc1ccon1)c1csc2ccccc12,4,-5,.,-0.029,21
O=C(CCn1nc(-c2ccccc2)ccc1=O)N1CCN(c2ccccn2)CC1,-11,-2,0.94,-1,1
O=C(NNc1nc2cc3c(cc2s1)OCO3)c1cccc(F)c1,7,55*,0.7,1.1,23
COc1cccc(/C=C2\SC(=S)N(C(Cc3ccccc3)C(=O)O)C2=O)c1 (stereo not given),-22,-1,-1.4,-2.1,-35
COc1ccc2nc(NC(C)=O)sc2c1,-5,-5,.,-0.017,-16
CCn1cc(SCC(=O)N2CCc3ccccc32)c2ccccc21,3,7,.,-0.68,17
COCc1nnc(NC(=O)c2ccc(S(=O)(=O)N3CCCCCC3)cc2)o1,24,-6,.,.,12
Cc1nc(N2CCN(Cc3ccccc3)CC2)nc2c1CCC2,11,15,1.6,-1.2,28
COc1cccc(C2C(C#N)=C(N)SC(c3ccccc3)C2[N+](=O)[O-])c1 (stereo not given),37,28,.,-1.3,17
O=C(C[n+]1cc(Br)cc(Br)c1)c1cccc([N+](=O)[O-])c1,5,28,-1.2,0.29,8
Cc1ccc(NC(=O)CN(C)C(=O)CSc2nc3ccccc3c(=O)n2Cc2ccco2)cc1,48,87*,.,2.5,-18
O=C(NCc1ccc2c(c1)OCO2)c1ccc(-c2ccc(Cl)cc2)o1,69*,-6,-0.9,-0.25,24
COc1cc(COCC(O)CN2CCN(Cc3ccccc3)CC2)cc(OC)c1OC (stereo not given),-1,88*,-0.26,-0.0098,-12
CNC(=S)NNC(=O)c1ccccc1Cl,.,.,.,.,-1

# Screening data (PubChem BioAssay)
